The whole screen tested about 28,000 compounds, of which about 410 (1.5%) were called active. No stated cut-off is given here; in the data, active means activation above about 52%; inconclusive means no clear call, values can overlap the other calls; inactive means below that. The sample as a whole holds a higher share of actives than the screen did.

The assay is described as follows: mutant p53 pathway re-activators, primary screen, cell-based, SW480, luciferase, single point, HTS (AID 624151). As to conditions: SW480 PUMA-promoter luciferase, p53 mutant reactivation; at 9.98 µM; hits give high values.
For the molecule `COc1ccc(NC(=O)Nc2ccc3c(c2)[C@@H]2C[C@H](CC(=O)N[C@@H](C)c4ccccc4)O[C@@H](CO)[C@@H]2O3)cc1`, the activation is -6.79% (inactive).

Turning to `CC(C)CC#Cc1cnc2c(c1)C(=O)N([C@@H](C)CO)C[C@H](C)[C@@H](CN(C)Cc1ccccc1C(=O)O)O2`, the activation is -10.9% (inactive).

In the case of `Cc1ccc(-c2nnc(SCC(=O)Nc3ccccc3OC(F)F)o2)cc1`, the activation is 102% (active).

`Cc1ccc2nc(-c3ccncc3)cc(C(=O)NCc3ccccn3)c2c1`: the activation is -3.82% (inactive).

Take `COc1ccc(OC)c(NC(=O)CSc2n[nH]c(-c3ccncc3)n2)c1`: the activation is -8.93% (inactive).

As to `O=C(CSc1nnc(-c2ccncc2)n1-c1ccc(Cl)cc1)Nc1ccc(C(=O)O)cc1`, the activation is 7.38% (inactive).

On to `CCn1cc(CNC(=S)Nc2cc(OC)ccc2OC)cn1`, for which the activation is -10.5% (inactive).

In the case of `N#Cc1cc2c(nc1SCC(=O)Nc1ccccc1C(F)(F)F)CCCCC2`, the activation is 25.5% (inactive).

Regarding `CS(=O)(=O)N(CC(=O)Nc1ccccc1C(=O)N1CCOCC1)c1ccc(I)cc1`, the activation is 9.09% (inactive).

In the case of `Cc1ccc2c(c1)CCCN2S(=O)(=O)c1cc(OCC(N)=O)c(C)cc1Cl`, the activation was -21.2% (inactive).

For `Cc1nc(SCC(=O)Nc2ccc(C(=O)O)cc2)[nH]c(=O)c1C`, the activation is -11.8% (inactive).

Regarding `CCn1c(SCC(=O)O)nc2sc3c(c2c1=O)CC(C)(C)OC3`, the activation was 17.9% (inactive).

Consider `O=C(CSc1nnc(-c2ccccc2)n1-c1ccccc1)c1cccc([N+](=O)[O-])c1`, for which the activation was -1.58% (inactive).

In the case of `COc1ccc(OC)c(S(=O)(=O)N(C)CC(=O)Nc2cccc(Cl)c2C)c1`, the activation is -5.43% (inactive).

With `CC(=O)Nc1ccc(NC(=O)COc2ccccc2C(=O)Nc2cccc(Cl)c2Cl)cc1`, the activation was -38.7% (inactive).

Consider `O=C(CN1CCOCC1)Nc1ccc(NC(=O)CN2CCOCC2)c(Cl)c1`, for which the activation was -19.4% (inactive).

On to `CCOC(=O)c1c(NC(=S)Nc2cnccn2)sc2c1CCCCCC2`, for which the activation is -14.1% (inactive).

Consider `CC(=O)Nc1ccc(NC(=O)CSc2nnc3c4cc(Br)ccc4n(C)c3n2)cc1`, for which the activation was -24.7% (inactive).

With `COc1ccccc1CCNC(=O)c1cnccn1`, the activation is 18.5% (inactive).

As to `COC(=O)c1c(NC(=S)Nc2ccc(OC)cc2[N+](=O)[O-])sc2c1CCC(C)C2` (stereo unspecified), the activation is 4.27% (inactive).

On to `CCCNC(=O)N(C)C[C@@H]1Oc2ncc(-c3cccc(C#N)c3)cc2C(=O)N([C@@H](C)CO)C[C@@H]1C`, for which the activation was 2.46% (inactive).

As for `COc1ccc(NC(=O)COc2cc(C)c(Br)c(C)c2)c([N+](=O)[O-])c1`, the activation was -11.9% (inactive).

Regarding `Cc1ccc(S(=O)(=O)N(C)C[C@@H]2Oc3c(NC(=O)C4CC4)cccc3C(=O)N([C@H](C)CO)C[C@@H]2C)cc1`, the activation is -8.13% (inactive).

With `COc1ccccc1NC(=O)CN(c1ccc(Br)c(C)c1)S(C)(=O)=O`, the activation is 7.45% (inactive).

Regarding `COC(=O)c1cc(OC)c(OC)cc1NC(=O)c1cc(-c2ccc(C)o2)nc2ccccc12`, the activation is 21.7% (inactive).

Regarding `COc1ccccc1NC(=O)N(C)C[C@@H]1Oc2ncc(Br)cc2C(=O)N([C@@H](C)CO)C[C@@H]1C`, the activation is 3.31% (inactive).

As to `C/C=C/c1cnc2c(c1)C(=O)N([C@H](C)CO)C[C@H](C)[C@@H](CN(C)C(=O)c1cccc(F)c1)O2`, the activation was 0.956% (inactive).

As to `C/C=C/c1ccc2c(c1)O[C@H](CN(C)C(=O)Cc1cccnc1)[C@@H](C)CN([C@H](C)CO)S2(=O)=O`, the activation is -5.22% (inactive).

Consider `Cc1cc(C)c(C)c(Oc2coc3cc(OCC(=O)Nc4ccccc4Cl)ccc3c2=O)c1`, for which the activation is -8.1% (inactive).

`C[C@H](O)C#Cc1cnc2c(c1)C(=O)N([C@@H](C)CO)C[C@H](C)[C@H](CN(C)C(=O)c1ccccc1)O2`: the activation was 10.7% (inactive).

As to `C[C@H]1CN([C@@H](C)CO)C(=O)c2cc(C3=CCCC3)cnc2O[C@H]1CN(C)Cc1ccccc1C(=O)O`, the activation was 16.5% (inactive).

For the molecule `COCC#Cc1cnc2c(c1)C(=O)N([C@@H](C)CO)C[C@@H](C)[C@H](CN(C)C(=O)c1cnccn1)O2`, the activation is 2.72% (inactive).

Take `Cc1cccc(N(CC(=O)Nc2cccc([N+](=O)[O-])c2)S(C)(=O)=O)c1C`: the activation was -1.11% (inactive).

Turning to `CCc1ccccc1NC(=O)Cn1cnc2scc(-c3ccc(OC)cc3)c2c1=O`, the activation was -10.3% (inactive).

Take `C[C@@H]1CN([C@@H](C)CO)C(=O)c2c(c3ccccc3n2C)-c2ccccc2CO[C@@H]1CN(C)S(=O)(=O)CC(F)(F)F`: the activation was 6.74% (inactive).

Consider `COc1cc(NC(=O)COc2ccc(Cl)cc2C)c(OC)cc1Cl`, for which the activation was 105% (active).

As to `CS(=O)(=O)N(CC(=O)Nc1ccc(Br)cc1)c1cc(Cl)c(Cl)cc1Cl`, the activation was -23.8% (inactive).

As to `CNC[C@H]1Oc2ncc(-c3ccccc3C)cc2C(=O)N([C@@H](C)CO)C[C@@H]1C`, the activation was 6.16% (inactive).

With `Cc1ccc(C)c(OCC(=O)Nc2ccccc2C#N)c1`, the activation was 121% (active).

For the molecule `Cc1cccc(NC(=O)CSc2nc3c(cc2C#N)CCCCC3)c1`, the activation is 90.8% (active).

In the case of `COc1ccccc1-c1nnc(SCC(=O)Nc2ccccc2)o1`, the activation is 28.3% (inactive).

For `Cc1cc(C)n2nc(SCC(=O)Nc3ccccc3[N+](=O)[O-])nc2n1`, the activation was -13.8% (inactive).

Take `Cc1cc(=O)[nH]c(SCCCOc2ccccc2-c2ccccc2)n1`: the activation was -15.4% (inactive).

On to `O=C(NCc1ccccn1)c1ccccc1C(=O)c1ccccc1`, for which the activation is -9.74% (inactive).

For `Cc1ccccc1-n1c(C)cc(/C=C2\NC(=O)NC2=O)c1C`, the activation was 22.9% (inactive).

Consider `Cc1ccc(N(CC(O)CN2C(=O)NC(C)(C)C2=O)S(=O)(=O)c2ccccc2)cc1` (stereo unspecified), for which the activation is 22.6% (inactive).

As to `COC(=O)c1cc(OC)c(OC)cc1NC(=O)COc1ccc(Cl)cc1`, the activation was -22.9% (inactive).

Regarding `COCC#Cc1ccc2c(c1)O[C@@H](CN(C)Cc1ccccn1)[C@@H](C)CN([C@@H](C)CO)S2(=O)=O`, the activation is 5.92% (inactive).

Regarding `C[C@@H]1CN([C@H](C)CO)S(=O)(=O)c2ccc(C#CC3CC3)cc2O[C@H]1CN(C)C(=O)C1CCCCC1`, the activation was -13.7% (inactive).

Take `CCOc1ccc(OCC(=O)Nc2cc(C)c(Cl)cc2OC)cc1`: the activation was 8.21% (inactive).

`COc1ccccc1NC(=O)CSc1ncc(-c2ccccc2)nn1`: the activation was 36.5% (inactive).

In the case of `COC(=O)COc1cccc(NC(=O)c2cc(OC)c(OC)c(OC)c2)c1`, the activation was 9.43% (inactive).

Take `CC(C)Cc1nc(SCC(=O)Nc2ccc3ccccc3c2)n[nH]1`: the activation was 9.32% (inactive).

For the molecule `Cc1ccc(C(=O)Oc2ccc(C(=O)CSc3nc4ccccc4o3)cc2)cc1`, the activation was 45.6% (inactive).

As to `COc1cc(NC(=O)COc2cc(C)c(Br)c(C)c2)c(OC)cc1Cl`, the activation is 0.202% (inactive).

Turning to `CC(=O)CCc1c(C)[nH]c2ccc(C)cc2c1=O`, the activation was 14.2% (inactive).

On to `COc1ccc(OC(C)C(=O)Nc2ccc(OC)c(OC)c2)cc1` (stereo unspecified), for which the activation is 8.88% (inactive).

For `COc1ccc(C#Cc2cnc3c(c2)C(=O)N([C@H](C)CO)C[C@H](C)[C@@H](CN(C)C)O3)cc1`, the activation was 0.282% (inactive).

As for `Cn1c(SCC(=O)Nc2c(Cl)cccc2Cl)nnc1-c1ccc(NC(=O)c2ccc(F)cc2)cc1`, the activation was -1.4% (inactive).

For the molecule `C[C@@H]1CN([C@@H](C)CO)S(=O)(=O)c2ccc(C#CC3(O)CCCC3)cc2O[C@H]1CN(C)C(=O)c1ccncc1`, the activation is 7.47% (inactive).

Turning to `COc1cccc2cc(C(=O)C3C(=O)C(=O)N(CCN4CCOCC4)C3c3ccc(F)cc3)oc12` (stereo unspecified), the activation was 4.69% (inactive).

As for `COCC#Cc1cnc2c(c1)C(=O)N([C@H](C)CO)C[C@H](C)[C@@H](CN(C)C(=O)Nc1cc(F)ccc1F)O2`, the activation was 13.3% (inactive).

Take `O=C(COc1ccc2c(=O)c(-c3ccccc3)coc2c1)Nc1ccc(F)cc1`: the activation is 5.8% (inactive).

As for `COc1ccc(S(=O)(=O)N(C)C[C@H]2OCCCC[C@@H](C)Oc3ccc(NC(=O)NC(C)C)cc3C(=O)N([C@H](C)CO)C[C@H]2C)cc1`, the activation is -3.86% (inactive).

As to `COc1ccc(NC(=O)CSc2nnnn2C)cc1Cl`, the activation was 47.7% (inactive).

Turning to `Cc1cc([N+](=O)[O-])nn1CC(=O)NC(C)C`, the activation was -1.03% (inactive).

As for `O=C(C[C@@H]1C[C@H]2c3cc(NC(=O)NC4CCCC4)ccc3O[C@H]2[C@H](CO)O1)NCc1cc(F)ccc1F`, the activation was -2.6% (inactive).

As for `Cc1cc(=O)oc2cc(OC(C)C(=O)Nc3ccc(N4CCOCC4)cc3)ccc12` (stereo unspecified), the activation was 7.05% (inactive).

On to `C[C@H](CO)N1C[C@H](C)[C@H](CN(C)Cc2cccc(C(=O)O)c2)Oc2ncc(-c3ccccc3F)cc2C1=O`, for which the activation is 5.45% (inactive).

On to `COc1ccc(-c2nnc(SCC(=O)Nc3cccc(SC)c3)n2C)cc1`, for which the activation is -10.6% (inactive).

With `COc1ccccc1NC(=O)C1=C(C)Nc2nnnn2C1c1ccccc1OCc1ccccc1` (stereo unspecified), the activation is 11.3% (inactive).

For `O=C(C[C@H]1C[C@H]2c3cc(NC(=O)Nc4ccccc4F)ccc3O[C@H]2[C@H](CO)O1)NCc1ccccn1`, the activation was 3.57% (inactive).

Consider `COc1ccc(NC(=O)CSC2CC(=O)N(c3ccc(F)cc3)C2=O)cc1` (stereo unspecified), for which the activation was -1.05% (inactive).

Consider `CNC[C@H]1Oc2cc(C#CC(C)(C)O)ccc2S(=O)(=O)N([C@@H](C)CO)C[C@@H]1C`, for which the activation was 15.9% (inactive).

For `CCOc1ccc2c(=O)c(Oc3ccccc3Br)coc2c1`, the activation is 53.9% (active).

For the molecule `CCn1c(SCC(=O)Nc2cc(Cl)c(Cl)cc2Cl)nnc1-c1ccccc1Cl`, the activation was -3.77% (inactive).

The values above are taken from PubChem BioAssay AID624151 (Broad Institute, 2012).
